# Laboratory results from the supplement of paper PMC6555819.
# Experiments:
# Test in all cases: PBM binding z-score (relative to random genomic background probes); higher = stronger binding; sequences stand for … in GC…GCGATTGACAGCGTAGAATGAAGG
# [1] = test system: RARb homodimer (NR concentration 270 nM)
# Outline: (§1)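 Binding z-scores take random background probes as their reference. They come from custom Agilent 4×180K protein-binding microarrays incubated 1 h with ligand-free nuclear receptor dimers, with antibodies against each partner (one per run) detecting binding. Scanned fluorescence was regression-normalized.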
# [2] = test system: RARg:RXRa (NR concentration 270 nM, RXRa partner concentration 90 nM)
# Outline: as §1
# [3] = test system: RARg homodimer (NR concentration 270 nM)
# Outline: as §1
# [4] = test system: RXRa DBDmut IVT, anti-RXR (DBD mutation: RXRa K156A/R161A, NR concentration 90 nM)
# Outline: as §1
# [5] = test system: RXRa homodimer (NR concentration 180 nM)
# Outline: as §1
# [6] = test system: THRa:RXRa (NR concentration 90 nM, RXRa partner concentration 90 nM)
# Outline: as §1
# [7] = test system: THRa homodimer (NR concentration 90 nM)
# Outline: as §1
# [8] = test system: VDR:RXRa (NR concentration 270 nM, RXRa partner concentration 90 nM)
# Outline: as §1
# [9] = test system: VDR homodimer (NR concentration 270 nM)
# Outline: as §1
Sequence,PBM binding z-score [1],PBM binding z-score [2],PBM binding z-score [3],PBM binding z-score [4],PBM binding z-score [5],PBM binding z-score [6],PBM binding z-score [7],PBM binding z-score [8],PBM binding z-score [9]
GCTTACGGCTCAAAGGTTATAGCATGAATAGAAT,1.05,1.29,0.586,0.213,1.93,1.21,-0.314,0.88,-0.204
TCAGACCGGTGAAGGTAACTCAGGTACGCAGTCG,0.271,0.022,-0.104,0.832,0.506,1.29,-0.0547,0.501,0.152
CGTCCAAGGTCAAGGTCAGTGACAGAGACTCGAA,5.06,6.76,7.62,3.72,6.77,4.35,3.7,4.83,3.35
CGTCCAAGGTCAAGATCAGTGAAAGAGACTCGAA,3.53,5.63,6.45,3.61,5.54,3.58,1.84,3.61,1.6
ATATGTAGGTTAAGGGCCATTCAGGTTGGTTCGC,1.36,0.896,1.04,0.622,1.21,1.17,0.32,1.01,1.15
GGAACGAGGGCGAAGTTGATAGCATCTGTCGACG,-0.341,0.0412,0.2,1.17,0.297,-0.192,-0.526,-0.285,0.152
TCTGCTAGGTCAACGATGGTGAGCTAATCTGCTA,2.8,3.82,4.93,0.81,1.99,2.68,0.17,1.15,-0.792
TCTTGTAGATCAACCGGAGGTTAAGAAAGATCGA,0.462,1.22,0.219,0.651,0.914,1.12,-0.269,0.672,-0.0131
ACTAGTTGGTCTGCTGAGGTCACACACAATTCGG,3.79,3.33,2.94,1.37,3.45,4.32,5.25,3.54,3.1
TATATTAGTTGATTAGGGCAACCGAAACAGCGGA,0.779,0.789,1.19,0.252,0.43,0.944,0.495,0.452,0.982
TCTGCTAGGTCAGTCGGTCAGCTAACGAGCTGCC,3.32,3.52,4.64,0.278,1.08,1.17,0.0132,0.139,-1.13
GCTAGCAGGCCATTTGGGTCACTCTATGACGGGC,1.56,0.776,0.994,-0.157,0.463,1.4,0.526,0.648,0.578
CGAACGAGGGCTTGAGTTGATAGCAAATGCCGAT,-0.757,-0.238,-0.288,0.344,-0.152,-0.359,-0.618,-0.282,-0.163
CCTATTAGTTGACCATAAGGCCAACCGAAGCTCG,1.68,0.941,0.942,0.893,0.779,2,1.89,0.724,1.06
CAAACTAGGTCAAAGGTCAATGTCGAGCCAACCA,5.2,8.62,7.28,3.16,9.99,4.71,1.71,6.33,3.03
CGAACTAGGTCAGAACAGGACTGTGAAGGATGAT,1.6,2.33,2.99,0.646,1.19,1.97,-0.0804,0.0454,-0.341
GCTGCTAGGTCAGGTTGGACAGCTAACGGGTACG,2.35,2.56,3.42,0.208,1.06,1.69,0.46,0.304,0.386
TGAGACAGGTGAAGGTAACTCAGGTACGCAGTCG,0.449,0.201,0.61,-1.52,0.312,1.18,-0.173,-0.109,-0.0182
TCTAGCGGGCCAGAGGGTCACTCAAGAGGTACGG,2.86,2.61,1.98,0.0957,2.37,1.51,-0.522,1.29,0.587
AATACCGGGTCACTAGGCCAGAGTAGGTACGAAT,2.74,4.17,3.95,1.2,4.15,3.08,0.928,3.03,1.22
GATACAGGGTCAGCTAGGGGCCAGAGTATGGAAA,3.52,6.94,4.94,1.25,4.43,3.62,0.639,3.31,0.774
TCTTATAGGTAATACAGGTGAAAGTCGGCATCTA,0.728,0.769,0.709,1.75,1.18,1.09,0.611,1.36,0.529
GCTATTAGTTGAACGGGCAACCGAATGATTCTCG,-0.0848,-0.133,0.229,0.557,-0.15,-0.33,-0.617,-0.187,-0.439
ACACACAGGTGAGTGAAGGTAACTCAGCTGGACG,-0.00486,0.394,0.59,-0.0875,0.549,1.57,-0.409,-0.0221,-0.0907
TCATATAGGCAAATGCTAGGTGAAAGTCCGATCT,0.285,0.0737,0.0347,1.15,0.445,0.84,0.227,0.571,-0.285
ATATGTAGGTTATCGGATCATTCAGTTTGCGCAT,0.853,0.837,0.866,0.702,1.12,0.794,0.624,1.58,0.764
